We go through 40 compounds from PubChem BioAssay (NCI).

The panel holds about 83,000 compounds, 20% with a hit somewhere; the sample as a whole holds those more often.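 Interpretation: 100, growth as untreated; towards 0, rising growth inhibition; 0, no net growth; 0 to -100, cell death. Compounds scoring below 10 were considered active.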 Active and inactive are the calls of the source.

For the assay, the system named is IGROV1 ovarian. Put plainly: NCI-60 one-dose screen, 48 h (100 = growth as untreated, 0 = no growth, -100 = all killed). As to conditions: 10 µM unless noted. Here is the method:
Growth inhibition of the IGROV1 human tumor cell line is measured as a screen for anti-cancer activity. Cells are grown in 96 well plates and exposed to the test compound for 48 hours. Compounds are tested at a single concentration, which is 10^-5 M for most compounds. The reported endpoint is percent growth (GI% or GIPRCNT), where numbers from 0 - 100% represent growth inhibition, and numbers from -100% - 0 represent cell death. For example, a value of 40 represents 60% growth inhibition. A value of 0 means no net growth occurred over the course of the experiment. A value of -40 indicates 40% of cells at the beginning of the experiment died by the end of the experiment. A value of -100 means all cells are dead at the end of the experiment.
NCI-60 Human Tumor Cell Lines Screen was performed using the standard one-dose NCI protocol, which is described in more detail at https://dtp.cancer.gov/discovery_development/nci-60/default.htm.
Compounds with GIPRCNT values below 10 were considered active. Activity score was based on GIPRCNT using the following formula: […]
Score is 0 for GIPRCNT values of 100 or above, 50 for GIPRCNT values of 0, and 100 for GIPRCNT values of -100.
Consider `CC1=NN(c2cccc(Cl)c2)C(=O)/C1=C\c1cn(-c2nc(N3CCOCC3)nc(N3CCOCC3)n2)c2ccccc12`, for which the growth was 106% (inactive). As to `COc1ccc(-n2nnnc2-c2cn[nH]c2C(F)(F)F)cc1`, the growth is -28.4% (active).

In the case of `C=CCNC(=S)NNc1ccc([N+](=O)[O-])cn1`, the growth was 102% (inactive). As for `COC(=O)C(C(=O)OC)C(Br)C(Br)C(Br)c1ccccc1` (stereo not given), the figure is 107% (inactive); as for `COC(=O)c1cc(O)c2cc3c(cc2c1-c1cc(OC)c(OC)c(OC)c1)OCO3`, 44% (inactive); as for `CCCCCCCCCCCCCCCCNC(=O)Nc1ccc(C)c(NC(=O)NCCCCCCCCCCCCCCCC)c1`, 107% (inactive). The result for `CCOC(=O)c1csc(-c2ccc(COC(=O)c3ccccc3)o2)n1` reads 103% (inactive); that for `CCCCCSc1ccc2nc(NC(=O)OCCC)sc2c1`, 55.4% (inactive); that for `CCOC(=O)c1sc(NS(=O)(=O)c2ccccc2)nc1C`, 6.87% (active). As to `Cc1ccc2c(c1)C(=O)CCS2`, the growth was 104% (inactive).

For the compound `Oc1ccccc1/C=N/N=C/c1c(O)ccc2ccccc12`, the growth was 47.9% (inactive). As for `COc1ccc(/C=N/c2cc(C(C)(C)C)nn2-c2ccccc2)cc1`, the figure is 125% (inactive).

Take `O=C(O)/C(Br)=C/c1c[nH]c2ccc(Br)cc12`: the growth was 98.2% (inactive). The result for `NNC(=S)N1N=C(c2cc3ccccc3o2)CC1c1c[nH]c2ccccc12` (stereo not given) reads 35.3% (inactive); that for `O=C1N/C(=N\c2nnc(-c3ccc(O)cc3)s2)S/C1=C\c1ccccc1O`, 99.1% (inactive).

Regarding `CCOC(=O)C1=NN(c2ccccc2)C2=NC(=O)/C(=C\c3cn(-c4ccccc4)nc3-c3cc4ccccc4o3)C(=O)N12`, the growth is 89.1% (inactive). The result for `COc1ccc(/C=C2\CCCC3=C2N=C2SC=NN2C3c2ccc(OC)c(OC)c2)cc1OC` (stereo not given) reads 47.8% (inactive). Consider `COC(=O)c1ccc2[nH]c(O)c(C(=Nc3ccc(N(C)C(=O)CN4CCN(C)CC4)cc3)c3cccc(OC)c3)c2c1`, for which the growth is 1.75% (active). As to `COc1cccc(Cn2cc3c(c2)-c2oncc2CC3)c1`, the growth is 20.1% (inactive). Consider `COC(=O)C(N)CC(C)C` (stereo not given), for which the growth was 115% (inactive). As to `COc1cc(OC)c(NC(=O)n2ncc3cc(Nc4ncnc5ccccc45)ccc32)cc1Cl`, the growth was 56.4% (inactive). As for `Nc1nc2c(c3cnccc13)C(c1cccc(Br)c1)Cc1cnccc1-2` (stereo not given), the figure is 27.9% (inactive). The result for `O=C1/C(=C/c2ccc(Cl)cc2)CCC/C1=C\c1ccc(Cl)cc1` reads 62.6% (inactive). For `CCOC(=O)C(C)C(C)(O)c1ccccc1` (stereo not given), the growth is 101% (inactive). For `N=C(N)N=Nc1ccc(NN=C(N)N)cc1`, the growth was 99.8% (inactive). With `Clc1ccc(N/N=C(/c2ccccc2)c2ccccn2)nc1`, the growth was 22.5% (inactive). Regarding `CN(CCC#N)c1ccc(/C=C(\C#N)c2cccc(C(F)(F)F)c2)cc1`, the growth is 65.7% (inactive).

Turning to `O=C1/C(=C\c2cn(-c3nc(N4CCOCC4)nc(N4CCOCC4)n3)c3ccccc23)c2ccccc2N1c1c(Cl)cccc1Cl`, the growth is 36.2% (inactive).

With `O=C1C(=O)c2ccccc2C(O)=C1CCCc1ccc(Oc2ccccc2)cc1`, the growth is 34.7% (inactive). As for `Cc1ncc(C(=O)Nc2ccc(CN3CCN(C)CC3)c(C(F)(F)F)c2)cc1C#Cc1cnc(NC2CC2)c2ncccc12`, the growth is -80.4% (active).

Turning to `CC(C)(C)OC(=O)N1C/C(=C\c2ccccc2)C(=O)/C(=C/c2ccccc2)C1`, the growth was 95.5% (inactive). On to `Nc1nc2cc(O)ccc2n2cc3c(F)cccc3c12`, for which the growth was 18.4% (inactive). For `CNc1nc2ncn(C)c2c(=O)[nH]1`, the growth was 94.2% (inactive).

With `COC(=O)/C=C/c1cc(O)c2oc(-c3ccc(O)c(O)c3)c(C(=O)OC)c2c1`, the growth was 32.4% (inactive).

`N=C(N)c1ccc(-c2ccc(-c3ccc(F)cc3)s2)cc1`: the growth is -69.8% (active). Regarding `CC(=O)c1nn(-c2ccc(C)cc2)cc1C(=O)c1cc2c(ccc3ccccc32)oc1=O`, the growth was 88% (inactive). The result for `Cc1cc2cn3c4ccc(O)cc4nc(N)c3c2cc1C` reads 3% (active). The result for `CC1(c2ccc(Br)cc2)NC(=O)NC1=O` (stereo not given) reads 102% (inactive); that for `CC1C(=O)CCCC1=O`, 102% (inactive).

As to `NNC(=O)CNc1ccc2ccccc2c1`, the growth was -27.9% (active).
